# From PubChem BioAssay (NCATS)
# Results filed as inconclusive are left out. Active and inactive are the calls of the source. The call rests on the fitted dose curve; in most records, active means well fitted inhibition curve with a large enough effect; inconclusive means small, poorly fitted or top-dose-only effect; inactive means flat fitted curve, though single readings scatter.
# Tested on: KB-3-1
# Assay: Cytotoxic Profiling of Annotated Libraries Using Quantitative High-Throughput Screening (AID 1296008); further: nearly all actives have a fitted effect of over 60% in size
# Settings: Five cell lines viability, CellTiter-Glo ATP luminescence, 48-72 h; max response: hits give low values
# How it was run: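 Compounds were pin-transferred onto cells and incubated 48 or 72 hr at 37 degree Celsius, 95% humidity. CellTiter-Glo was added, plates sat 10 min at room temperature, then ATP-coupled luminescence was imaged as the viability read-out.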
# On the % scale 0 is the no-effect control and ±100 the full control effect.
Compound,outcome,max response
CC(=O)NCCCCn1c2c(c3ccccc31)C(=O)NCC2,inactive,
Cc1nnc(C(C)C)n1C1CC2CCC(C1)N2CCC(NC(=O)C1CCC(F)(F)CC1)c1ccccc1 (stereo not given),,8.02% (inactive)
CC1=CC[C@]2(C(=O)O[C@@H]3O[C@H](CO[C@@H]4O[C@H](CO)[C@@H](O[C@@H]5O[C@@H](C)[C@H](O)[C@@H](O)[C@H]5O)[C@H](O)[C@H]4O)[C@@H](O)[C@H](O)[C@H]3O)CC[C@]3(C)C(CCC4[C@@]5(C)C[C@@H](O)[C@H](O)[C@@](C)(CO)C5CC[C@]43C)C2C1C (stereo not given in full),,0.857% (inactive)
COc1ccc(/C=C/C(=O)O[C@@H]2[C@@H](O)[C@H](C)O[C@@H](OC3C4C=COC(O[C@@H]5O[C@H](CO)[C@@H](O)[C@H](O)[C@H]5O)C4C4(CO)OC34)[C@@H]2O)cc1OC (stereo not given in full),,-0.119% (inactive)
C=C(C)[C@H]1C[C@@H](O)C(=C)CC[C@@H](O)C(=C)[C@@H](O)C1,inactive,
CC1(C)CC2C(O)C3=C(CC(C)(O)C2C1)C(=O)OC3O (stereo not given),,5.32% (inactive)
Oc1ccc([C@H]2COc3cc(O)ccc3C2)cc1,,0.946% (inactive)
CC(=C/C(=O)O)/C=C/[C@]1(O)[C@@]2(C)CO[C@]1(C)C[C@H](O[C@@H]1O[C@H](CO)[C@@H](O)[C@H](O)[C@H]1O)C2,,0.594% (inactive)
C[C@@H]1C(=O)O[C@H]2[C@H]1CC[C@@]1(C)C(=O)C=C[C@](C)(O)[C@H]21,,1.87% (inactive)
CC1(C)C[C@H]2C3=CCC4[C@@]5(C)CC[C@H](O[C@H]6O[C@H](C(=O)O)[C@@H](O)[C@H](O)[C@H]6O[C@H]6O[C@H](CO)[C@@H](O)[C@H](O)[C@H]6O[C@@H]6O[C@H](CO)[C@@H](O)[C@H](O)[C@H]6O)[C@](C)(CO)C5CC[C@@]4(C)[C@]3(C)CC[C@@]2(C)[C@H](O[C@@H]2OC[C@H](O)[C@H](OC3O[C@H](CO)[C@@H](O)[C@H](O)[C@H]3O)[C@H]2O)[C@@H]1O (stereo not given in full),,9.85% (inactive)
